Screening data: PubChem, National Center for Advancing Translational Sciences (NCATS)
SMN2 splice up: qHTS Assay for Enhancers of SMN2 Splice Variant Expression | hit rate 2.8% among 210,000 | Potency, µM (series often up to 46.1 µM), without a hit: at the top dose activity change, positive = activation, hits mostly activators | AID 1458, 2008 | HEK293 SMN2-luciferase splicing reporter, luminescence, 30-36 h; further: % of control where 0% means no effect; nearly all actives have a fitted effect of over 55% in size
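HEK293 cells carry an SMN2 […]–luciferase reporter in which exon 7 inclusion puts luciferase in frame. Cells were plated 10-12 h before compound addition, then incubated 30-36 h at 37C. ONE-Glo luminescence was read; sodium butyrate at 4.5 mM final served as control.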
Rab9 promoter act: qHTS Assay for Rab9 Promoter Activators; Potency, µM (highest dose often 9.22 µM), for the others: at the top dose activation, negative = inhibition, most hits filed as activators; AID 485297, 2010; Huh7 Rab9 promoter-luciferase reporter, luminescence, 24 h; hit rate 2.8% among 320,000; further: % of control where 0% means no effect; nearly all actives have a fitted effect of over 60% in size
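Stable Rab9-luc Huh7, 1500 cells/well, 2 h settle; cmpd in DMSO, 24 h, 37 °C/5% CO2; luciferase reagent 10 min RT; luminescence.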
NPC1 prom act: qHTS Assay for NPC1 Promoter Activators. AID 485313, 2010. Potency, µM (doses to about 9.22 µM), for inactives: at the top dose activation, hits mostly activators. Huh7 NPC1 promoter luciferase reporter, 24 h. hit rate 2.4% among 320,000; further: % of control where 0% means no effect; nearly all actives have a fitted effect of over 60% in size
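Luminescence read-out of NPC1 promoter-driven luciferase in stably transfected Huh7 cells; compounds delivered in DMSO and left 24 h at 37C, 5% CO2, qHTS titration format.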
FLuc counter: qHTS profiling assay for firefly luciferase inhibitor/activator using purifed enzyme and Km concentrations of substrates (counterscreen for miR-21 project) | Luciferin 4-monooxygenase (Photinus pyralis), P08659 | purified FLuc, Km substrates, luminescence inhibition | Potency, µM (top dose mostly 57.5 µM), without a hit: at the top dose activity change, negative = inhibition, hits mostly inhibitors | hit rate 6.9% among 360,000 | AID 588342, 2011;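 further: plate controls were vehicle for no effect and reference inhibitor for full effect; nearly all actives have a fitted effect of over 55% in size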
Target sequence (P08659 whole entry, looked up): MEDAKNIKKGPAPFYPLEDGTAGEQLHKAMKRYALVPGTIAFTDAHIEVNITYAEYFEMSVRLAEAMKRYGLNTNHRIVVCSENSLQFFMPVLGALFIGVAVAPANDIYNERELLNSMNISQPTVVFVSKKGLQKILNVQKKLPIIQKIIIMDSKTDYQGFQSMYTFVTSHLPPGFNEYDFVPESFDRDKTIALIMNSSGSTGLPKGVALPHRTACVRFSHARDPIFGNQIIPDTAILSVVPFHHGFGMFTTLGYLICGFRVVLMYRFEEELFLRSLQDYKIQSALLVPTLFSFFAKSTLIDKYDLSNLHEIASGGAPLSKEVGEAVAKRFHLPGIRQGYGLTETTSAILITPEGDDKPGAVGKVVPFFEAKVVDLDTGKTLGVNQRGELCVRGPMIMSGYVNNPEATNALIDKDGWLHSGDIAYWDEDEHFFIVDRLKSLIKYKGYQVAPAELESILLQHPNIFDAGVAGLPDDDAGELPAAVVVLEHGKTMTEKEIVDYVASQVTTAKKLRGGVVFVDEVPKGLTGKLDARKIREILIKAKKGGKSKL
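Biochemical qHTS of compounds, final roughly 60 µM downward over six points, against 10 nM purified firefly luciferase using Km concentrations of substrates (10 uM D-luciferin, 10 uM ATP) in Tris acetate pH 7.5 buffer; luminescence output.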
ELG1 genotoxic: qHTS screen for small molecules that induce genotoxicity in human embryonic kidney (HEK293T) cells expressing luciferase-tagged ELG1 | HEK293T ELG1-luciferase reporter, luminescence, 16 h | Potency, µM (titrated, usually from 46 µM), without a hit: at the highest dose activity change, positive = activation, actives largely listed as activators | hit rate 1.3% among 330,000 | AID 504466, 2011; further: % of control where 0% means no effect; nearly all actives have a fitted effect of over 60% in size
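Luminescence read-out: rising ELG1-luciferase signal, reflecting elevated ELG1 protein under genetic stress, flags genotoxic compounds. Cells were treated for 16 hr at 37 °C before ONE-Glo detection.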
* marks the source's active call; other numbers are inactive results; [ ] = dose if it differs, or a comment. An excerpt weighted towards active compounds, which were near 7.5% of everything screened. The call rests on the fitted dose curve; in most records, active means well fitted curve in the direction sought with a large enough effect; inconclusive means small, poorly fitted or top-dose-only effect, or another doubt; inactive means no such curve, though single readings can be large; an effect the other way counts as inactive or inconclusive. Potency means the concentration at half of the fitted maximal effect.

How did COc1ccc(/C=N/N2CCN(c3ccccc3OC)CC2)cc1Br do in these assays?
Rab9 promoter act: 22%; NPC1 prom act: 21%; FLuc counter: 15µM*; ELG1 genotoxic: 12%

How did O=C(Nc1cccc(Cl)c1)c1cc(N=Nc2ccc([N+](=O)[O-])cc2Cl)ccc1O do in these assays?
Rab9 promoter act: -15%; NPC1 prom act: 2%; FLuc counter: 12µM*; ELG1 genotoxic: -16%

What do the screens show for `Cc1nc2cc3ccccc3cc2c(=O)[nH]1`?
SMN2 splice up: inconclusive; Rab9 promoter act: inconclusive; NPC1 prom act: inconclusive; FLuc counter: 13µM*; ELG1 genotoxic: inconclusive

What do the screens show for `O=C(N/N=C\c1ccc2c(c1)OCO2)c1cncc(Br)c1`?
Rab9 promoter act: 15%; NPC1 prom act: 12%; FLuc counter: inconclusive; ELG1 genotoxic: -14%

Results for O=C(CNC(=O)c1ccc2c(c1)OCCO2)N/N=C/c1ccc(Cl)cc1 ?
SMN2 splice up: -1%; Rab9 promoter act: -2%; NPC1 prom act: -2%; FLuc counter: inconclusive; ELG1 genotoxic: -1%

Results for Cc1nc2c(C#N)c[nH]n2c(=O)c1CCO ?
Rab9 promoter act: -1%; NPC1 prom act: -2%; FLuc counter: 8%; ELG1 genotoxic: 0%

Results for COc1cc(-c2cc(C(=O)Nc3nc4ccccc4s3)c3ccccc3n2)cc(OC)c1OC ?
SMN2 splice up: -20%; Rab9 promoter act: -2%; NPC1 prom act: 12%; FLuc counter: 15µM*; ELG1 genotoxic: -6%

Results for COc1cc(/C=C2\COC/C(=C\c3ccc(O)c(OC)c3)C2=O)ccc1O ?
Rab9 promoter act: -43%; NPC1 prom act: -11%; FLuc counter: 17µM*; ELG1 genotoxic: -17%

How did CCCOC(=O)Nc1ccc(N2CCCCC2)cc1 do in these assays?
SMN2 splice up: 14µM*; FLuc counter: 3µM*

Results for CNC1C(O)C2OC3OC(C)CC(=O)[C@@]3(O)O[C@H]2[C@H](NC)C1O (some centres not stated) ?
SMN2 splice up: 7%

What do the screens show for `Cc1ccc(NC2CCCN(C(=O)c3ccc(C)c(N4CCNC4=O)c3)C2)cc1C` (configuration not stated)?
Rab9 promoter act: 3%[1.84 µM]; NPC1 prom act: 2%; FLuc counter: 5%; ELG1 genotoxic: 8%

What do the screens show for `CCCCc1nc2c(c3c1C[C@H](C)OC3)CN(C(=O)NCCc1c[nH]c3ccccc13)CC2`?
SMN2 splice up: -24%[9.22 µM]

What do the screens show for `Cc1ccc(-c2ccc(/C=C(\C#N)C(N)=S)n2C)cc1`?
Rab9 promoter act: inconclusive; NPC1 prom act: inconclusive; FLuc counter: 4.8µM*; ELG1 genotoxic: 16%

Results for c1c2c(cc3sc(N4CCCCC4)nc13)OCO2 ?
SMN2 splice up: 3.2µM*; Rab9 promoter act: 0.32µM*; NPC1 prom act: 0.4µM*; FLuc counter: 0.67µM*; ELG1 genotoxic: inconclusive

Results for COc1ccccc1C(=O)Nc1nnc(C)s1 ?
SMN2 splice up: 18%; Rab9 promoter act: inconclusive; NPC1 prom act: inconclusive; FLuc counter: 17µM*; ELG1 genotoxic: 13µM*

What do the screens show for `Cc1oc(-c2ccc(C(=O)Nc3ccc(F)cc3)cc2)nc1COc1ccccc1`?
FLuc counter: 1%

What do the screens show for `Cc1cccn2c(=O)c3cc(C(=O)NCCCN4CCCC4=O)n(C)c3nc12`?
SMN2 splice up: 24%; Rab9 promoter act: 3%; NPC1 prom act: -2%; FLuc counter: -1%; ELG1 genotoxic: 10%

Results for COc1cccc(-c2cc(C(=O)NCCc3ccc(C)cc3)[nH]n2)c1 ?
FLuc counter: -16%

What do the screens show for `Fc1ccccc1OCCSc1ncnc2nc[nH]c12`?
SMN2 splice up: inconclusive; Rab9 promoter act: inconclusive; NPC1 prom act: 26%; FLuc counter: inconclusive; ELG1 genotoxic: inconclusive

What do the screens show for `O=C1[C@@H]2[C@@H](C(=O)N1c1ccc(OCc3ccccc3)cc1)[C@@H]1c3ccccc3[C@@H]2[n+]2ccccc21`?
SMN2 splice up: 3%[9.22 µM]

Results for O=C(Nc1sc2c(c1C(=O)O)CCCC2)c1cccc(Cl)c1 ?
Rab9 promoter act: inconclusive; NPC1 prom act: inconclusive; FLuc counter: 24µM*; ELG1 genotoxic: -2%

How did O=C(CSC1=NCCS1)N1CCc2ccccc21 do in these assays?
SMN2 splice up: inconclusive; Rab9 promoter act: 4µM*; NPC1 prom act: inconclusive; FLuc counter: 13µM*; ELG1 genotoxic: 8.2µM*

How did COC(=O)C1=C(O)/C(=C\c2cc(C)n(-c3ccccc3C)c2C)N=C1C do in these assays?
SMN2 splice up: -12%; Rab9 promoter act: inconclusive; NPC1 prom act: inconclusive; FLuc counter: 1.1µM*; ELG1 genotoxic: 5%

How did O=C(COC(=O)c1ccc(-c2cnc3ccccc3n2)cc1)c1ccccc1 do in these assays?
SMN2 splice up: 8%; Rab9 promoter act: inconclusive; NPC1 prom act: 24%; FLuc counter: -9%; ELG1 genotoxic: 2%

Results for COc1ccccc1OCCn1c(=O)sc2ccccc21 ?
SMN2 splice up: -25%; Rab9 promoter act: -2%[1.84 µM]; NPC1 prom act: 0%; FLuc counter: inconclusive; ELG1 genotoxic: inconclusive

Results for Cn1cccc1C(=O)N1CCC2(CCN(Cc3ccc(C#N)cc3)CC2)CC1 ?
SMN2 splice up: -41%

How did Cc1ccc(-n2nc3cc(C)c(NC(=O)COc4ccccc4)cc3n2)cc1 do in these assays?
FLuc counter: 7%

What do the screens show for `CN1CCN(/N=C/c2ccc(Cl)c(Cl)c2)CC1`?
SMN2 splice up: 13µM*; Rab9 promoter act: inconclusive; NPC1 prom act: inconclusive; FLuc counter: 19µM*; ELG1 genotoxic: inconclusive

What do the screens show for `Cc1nc2ccc(NC(=O)Cc3cccs3)cc2s1`?
SMN2 splice up: inconclusive; Rab9 promoter act: 2.5µM*; NPC1 prom act: 4µM*; FLuc counter: 7.6µM*; ELG1 genotoxic: inconclusive

What do the screens show for `Cc1ccc(-n2c(C)cc(C(=O)CSc3nnnn3C)c2C)cc1`?
SMN2 splice up: inconclusive; Rab9 promoter act: 0.71µM*; NPC1 prom act: 0.71µM*; FLuc counter: 2.7µM*; ELG1 genotoxic: 13%

How did O=C(COC(=O)CN1C(=O)C2CCCCC2C1=O)NCc1ccc(Cl)cc1Cl (configuration not stated) do in these assays?
Rab9 promoter act: -5%; NPC1 prom act: -2%; FLuc counter: -15%; ELG1 genotoxic: 0%
